According to PubChem BioAssay AID2099 (Broad Institute, 2009):
Screen size: about 330,000 compounds; about 230 (0.07%) were called active. This excerpt belongs to a sample that is enriched for actives. A number with no mark means an inactive call.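 How the source made its calls: active means more than half of a compound's replicate wells show inhibition beyond 50%, single wells judged on their own value; inconclusive means some, but no more than half, of replicates pass 50% inhibition; inactive means no replicate passes 50% inhibition.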

Target: Lysine-specific demethylase 4C (Homo sapiens) (UniProt Q9H3R0)
Test: inhibitors of GASC-1 histone demethylase, primary screen, biochemical, fluorescence, DELFIA europium (AID 2099);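 further: signal counts dimethyl H3K9 product captured on neutravidin plate; 0% = median of DMSO wells and 100% = 0.3 times that DMSO median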
Details: GST-JMJD2C(1-420) H3K9me3 demethylation, at 2.35 µM, hits give high values

Lysine-specific demethylase 4C (Homo sapiens), sequence (Q9H3R0 1-420 limits assumed): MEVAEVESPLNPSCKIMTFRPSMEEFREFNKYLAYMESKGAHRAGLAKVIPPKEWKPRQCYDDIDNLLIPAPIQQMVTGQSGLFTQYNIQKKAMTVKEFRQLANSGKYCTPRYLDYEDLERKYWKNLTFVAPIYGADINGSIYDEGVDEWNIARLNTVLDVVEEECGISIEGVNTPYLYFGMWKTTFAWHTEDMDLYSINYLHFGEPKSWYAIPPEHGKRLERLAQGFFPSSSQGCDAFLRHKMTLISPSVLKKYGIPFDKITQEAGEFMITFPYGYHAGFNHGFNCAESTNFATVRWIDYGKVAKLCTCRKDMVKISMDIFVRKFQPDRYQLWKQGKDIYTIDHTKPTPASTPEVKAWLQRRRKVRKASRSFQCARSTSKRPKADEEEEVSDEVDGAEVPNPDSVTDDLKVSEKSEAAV

SMILES | inhibition
N#CCc1c(C#N)c(N)nc(N2CCCC2)c1C#N | 1.17%
O=c1cc(-c2ccccc2)[nH]c2cc(F)ccc12 | 0.818%
C=CCc1cc(S(=O)(=O)c2ccc(O)c(CC=C)c2)ccc1O | 11.5%
CC(C)=CCN1CCN(Cc2cc3ccccc3[nH]2)CC1CCO (stereo not drawn) | -4.87%
O=C(/C=C/c1cccs1)c1cc(Cl)ccc1OC(=O)N1CCOCC1 | 98.5%
COc1ccc(C2(CNC(=O)Cc3ccc(OC)c(OC)c3)CCCC2)cc1 | -23.7%
O=C(Cc1cccs1)NCc1cccc(C(F)(F)F)c1 | 2.56%
CCN1CCC2(CC1)N=C(c1ccc(F)cc1)C(=S)N2C(=O)c1ccc(C)cc1 | -5.72%
CN(C(=O)c1ccccn1)c1nnc(-c2ccccn2)s1 | 58.4% (active)
COc1cccc(OC)c1C(=O)OCC(=O)/C(C#N)=C(\C)N | -25.5%
COc1ccc(C(CC(=O)c2ccccc2)S(=O)(=O)c2ccccc2)cc1 (stereo not drawn) | -0.656%
CCCCN(CCCC)CCNC(=O)CN1C(=O)COc2ccc(S(=O)(=O)N3CCOCC3)cc21 | -8.15%
COc1ccc(Cl)cc1N(CC(=O)N/N=C/c1ccc(OCC(N)=O)cc1)S(C)(=O)=O | 4.78%
Cc1cc(NC(=O)CCC(=O)N(Cc2ccccc2)C(C(=O)NC2CCCC2)c2ccc(C)o2)no1 (stereo not drawn) | -25.8%
COc1cc(CNCc2ccc3c(c2)OCO3)c([N+](=O)[O-])cc1OC | 1.62%
CCC1(C)N(O)C(C)(C)C(c2ccc(OC)cc2)=[N+]1[O-] (stereo not drawn) | 1.82%
COCCCn1c(SCC(=O)Nc2oc(C)c3c(C)n[nH]c(=O)c23)nc2sc3c(c2c1=O)CCC3 | -6.89%
CC(C)(C)NC(=O)NC(=O)CN1CCC(Cc2ccccc2)CC1 | -22.7%
CCCN(CCC)C(=O)C1c2ccccc2Oc2ccccc21 | 8.4%
Cc1sc2ncn(CC(=O)NCCCC(=O)N(C)Cc3ccccc3)c(=O)c2c1C | 3.53%
C=CCN1C(=O)C(O)(CC(=O)c2ccc(Cl)cc2)c2ccccc21 (stereo not drawn) | -1.48%
O=C(NCc1cccs1)c1ccc(CS(=O)Cc2ccccc2Cl)o1 (stereo not drawn) | -4.03%
OCCC1CN(Cc2ccc3nsnc3c2)CCN1C1CCCC1 (stereo not drawn) | -2.72%
CCC(C)(C(=O)NC1CCCCC1)N(C)C(=O)c1ccc2c(c1)OCO2 (stereo not drawn) | 10.3%

SMILES | inhibition
Nc1nc(NCC(=O)O)nc(N2CCCCCC2)c1[N+](=O)[O-] | 21.9%
CC(=O)Nc1ccc(NC(=O)C(C)OC(=O)C2CC(=O)N(CCc3ccccc3)C2)cc1 (stereo not drawn) | 0.0499%
CC(C)CCN1CCN(Cc2cn[nH]c2C2CCCCC2)CC1CCO (stereo not drawn) | -11.2%
Cc1cc(NC(=O)Nc2c[nH]c(=O)[nH]c2=O)ccc1Br | 53.4% (active)
Cc1ccc2nc(-c3ccc(NC(=O)CN(C)S(=O)(=O)c4ccccc4)cc3)sc2c1 | -15.6%
COc1cccc(CN(C)C(=O)CC23CC4CC(CC(C4)C2)C3)c1OC | 8.93%
O=C(O)C1CCN1C1CCCCC1 (stereo not drawn) | -9.8%
O=C1c2ccccc2C(=O)N1CCOc1ccc(F)cc1 | -6.36%
Cc1ccccc1NC(=O)N1CCCC1C(=O)NCc1ccccc1 (stereo not drawn) | 5.47%
COC(=O)c1cc(C(=O)NC(C)C2CC3CCC2C3)cc([N+](=O)[O-])c1 (stereo not drawn) | -12.5%
O=c1ccc2c(-c3ccccc3S(=O)(=O)O)c3ccc(O)c(O)c3oc-2c1O | 79.5% (active)
COc1ccccc1CNC(=O)COC(=O)c1cccs1 | -6.88%
Cc1ccc(C(=O)CN2C(=O)NC3(CCOc4ccccc43)C2=O)s1 (stereo not drawn) | 0.803%
CC1CCN(C(=O)/C(=C\c2ccccc2F)NC(=O)c2ccccc2)CC1 | 0.57%
O=C(Nc1ccc(S(=O)(=O)Nc2ccccn2)cc1)c1ccccc1 | -2.52%
CCC(CO)Oc1cc(NC(=O)c2cccc3ccccc23)c2ncn(C(C)C)c2c1 (stereo not drawn) | 51.8% (active)
COCc1cc(C)nc2sc3c(=O)n(-c4cccc5ccccc45)nnc3c12 | -7.85%
Cc1ccc(NC(=O)Nc2ccccc2)c(Br)c1 | 14.6%
NS(=O)(=O)c1ccc(NC(=S)NNC(=O)c2cccs2)cc1 | 0.859%
CC(C)(C)n1nnc(CCc2nnn(C(C)(C)C)n2)n1 | 4.71%
Cc1cccc(-c2noc(CCC(=O)NC3CCCC3)n2)c1 | 54.2% (active)
CSc1ccccc1NC(=O)c1cc(C2CC2)on1 | 4.43%
CCCCn1c(N)c(N(CC)C(=O)/C=C/c2ccco2)c(=O)[nH]c1=O | -4.8%
COc1ccc(C)cc1NC(=O)CCCN1C(=O)NC(C)(C)C1=O | -6.72%

SMILES | inhibition
Cc1ccnc(NC(=O)CCNS(=O)(=O)c2ccc(C)c(C)c2)c1 | 7.52%
CN1CCN(S(=O)(=O)c2cccc(C(=O)Nc3cccc(S(N)(=O)=O)c3)c2)CC1 | -5.59%
CCOc1ccc(NC(=O)CN(C)CC(=O)NC(C)c2ccccc2)cc1OCC (stereo not drawn) | 2.69%
Cc1cc(NC(=O)[C@H](C)NC(=O)c2ccco2)ccc1Br | -9.73%
NS(=O)(=O)c1ccc(CNC(=S)NC(=O)c2ccco2)cc1 | 2.82%
O=C1CCC(=O)N1CCOP1(=O)COc2ccccc2OC1 | 2.42%
COc1ccc(NC(=O)CN(C)C(=O)c2cccc(S(=O)(=O)N3CCN(c4ccccc4)CC3)c2)cc1 | 38.9%
CCOc1ccc(S(=O)(=O)N2CCC(c3ccccc3)CC2)cc1C(=O)O | -0.18%
Nc1nc(SCC(=O)Nc2cc(C(F)(F)F)ccc2Cl)[nH]c(=O)c1NC(=O)c1ccco1 | 6.68%
CCc1cc2c(=O)n(-c3ccccc3)c(SCC(=O)O)nc2s1 | -0.0126%
Cc1ccc(NS(=O)(=O)c2ccc(F)cc2)nc1 | -1.74%
COc1ccc(NC(=O)C2CCC(CNc3c(N4CCCCC4)c(=O)c3=O)CC2)c(OC)c1 (stereo not drawn) | -6.37%
COC(=O)c1c(NC(=O)CN(c2ccc(C)c(C)c2)S(C)(=O)=O)sc2c1CCCC2 | 5.54%
CCc1ccc(-c2nnn(Cc3nn[nH]n3)n2)cc1 | 57.7% (active)
CC1CN(C(=O)CCC(=O)NCCCN2CCC(Cc3ccccc3)CC2)c2cc(Cl)ccc2O1 (stereo not drawn) | 2.61%
COc1ccc(-c2nnc(SC(=O)N3c4ccccc4Sc4ccccc43)o2)cc1 | -0.278%
CCCCn1c(N)c(N(CC(C)C)C(=O)c2cccc(S(=O)(=O)N3CC(C)OC(C)C3)c2)c(=O)[nH]c1=O (stereo not drawn) | -2.81%
O=C(O)CCCn1cc(NC(=O)COc2cccc(Cl)c2)cn1 | -414%
CC(C)CN(C(=O)Cn1c(=O)cnc2ccccc21)C1CCS(=O)(=O)C1 (stereo not drawn) | 2.23%
C/C(=N\NC(=O)CCn1nc(C)cc1C)C(C)(C)C | -1.66%
COc1ccc([N+](=O)[O-])cc1NC(=O)CC1SC(=Nc2cccc(C)c2C)N(/N=C(\C)c2ccc(C)cc2)C1=O (stereo not drawn) | -21.9%
COC(=O)C1C(=O)CC(C)(O)C(C(=O)OC)C1c1ccc2c(c1)OCO2 (stereo not drawn) | -4.99%
COc1cccc(COC(=O)C2CCN(S(=O)(=O)c3cccs3)CC2)c1OC | -2.56%
O=C(NCCNc1ccc([N+](=O)[O-])cc1)c1cccc2c(Br)cccc12 | 7.15%

SMILES | inhibition
COc1cccc2cc(C(=O)NCc3ccc(C)cc3)c(=N)oc12 | 0.845%
COC(=O)c1cc(CNC(=O)CC(C)c2ccccc2)ccc1OC (stereo not drawn) | -9.06%
O=C(CCCOc1ccccc1)NCc1ccco1 | 8.15%
O=C(NCc1ccccn1)c1cnc2sccn2c1=O | -1.24%
CN1C(=O)c2ccccc2C(C(=O)NCCCN2CCCC2)C1c1c[nH]c2ccccc12 (stereo not drawn) | -5.55%
CCc1ccc(N2CC(O)=C(c3nc4ccccc4c(=O)[nH]3)C2=N)cc1 | -0.372%
CCN1C(=O)C(=O)N(CC(=O)Nc2cc(C)ccc2C)C1=O | 8.4%
CC(=O)NC1=NN(C(C)=O)C(C)(c2ccc(Cl)s2)S1 (stereo not drawn) | -13.4%
Cc1noc(C)c1C(=O)OCC(=O)N1CCN(S(=O)(=O)c2ccc3ccccc3c2)CC1 | -0.0421%
O=S(=O)(NCCc1ccccn1)c1cc(Cl)cc(Cl)c1O | 6.23%
O=C(c1cc2ccccc2s1)N1CCN(c2ccccn2)CC1 | -6.37%
COc1cc(CN(C)Cc2nc3cc(C(F)(F)F)ccc3c(=O)[nH]2)ccc1OC(F)F | -0.492%
Cc1ccccc1CN1C[C@@H]2C[C@@H](c3ccc4nsnc4c3)N3CCC[C@@]23C1=O | 10.6%
CCOc1ccc(-c2noc(CCC(=O)NC3CCCC3)n2)cc1OC | 7.26%
Cc1ccc(NC(=O)Cn2cnc3c(OCc4ccccc4)ncnc32)cc1C | 3.36%
O=C1C=C(c2ccccc2)CCC1 | -14.3%
Cc1ccc(S(=O)(=O)N2CCC(C(=O)OCC(=O)N(C)c3ccccc3)CC2)cc1C | 10.2%
COc1cc(OC)cc(-c2nnc(N(C)C(=O)c3ccncc3)s2)c1 | -7.55%
CN(CCCC(=O)Nc1nccs1)S(=O)(=O)c1ccc(Cl)cc1 | 9.62%
CCOc1ccc(-n2c(N)c(C(=O)NCC3CCCO3)sc2=S)cc1 (stereo not drawn) | -1.83%
CC1CN(C(=O)COC(=O)c2cccc(NS(=O)(=O)c3ccccc3)c2)CC(C)O1 (stereo not drawn) | -11.9%
